# BAZ2B inh – BAZ2B (human) inhibition | AID 504333 | AlphaScreen BAZ2B-H3K14Ac peptide displacement | Potency, µM (doses to about 114 µM), inactives show at the highest dose activity change, negative = inhibition, hits mostly inhibitors | actives 4.4% (n = 360,000) | Q9UIF8; further: on the % scale 0 is the no-effect control and ±100 the full control effect; nearly all actives have a fitted effect of over 60% in size
#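 AlphaScreen displacement of biotin-H3(5-23)K14Ac peptide (50 nM final) from BAZ2B (50 nM final) in PBS pH 7.4, 0.01% Tween-20; complex preformed 30 min RT, then compounds (top 110 uM) 30 min RT, beads 20 min dark.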
# JMJD2A Tudor inh – JMJD2A Tudor domain (human) inhibition; O75164; AlphaScreen JMJD2A-Tudor / H3K4me3 peptide binding; Potency, µM (doses to about 114 µM), for inactives: top-dose activity change, negative = inhibition, actives largely listed as inhibitors; actives 4.4% (n = 390,000); further: on the % scale 0 is the no-effect control and ±100 the full control effect; nearly all actives have a fitted effect of over 50% in size
# PLK1 PBD inh – PLK1 (human) polo-box domain binding inhibition | Plk1 PBD binding of FITC phosphopeptide, fluorescence polarization | Potency, µM, for the others: max response, negative = inhibition, most hits filed as inhibitors | actives 2.8% (n = 360,000) | AID 720504; further: series mostly up to about 57 µM; on the % scale 0 is the no-effect control and ±100 the full control effect; nearly all actives have a fitted effect of over 65% in size
# G9a block – inhibitors of human histone lysine methyltransferase G9a; Potency, µM (highest dose often 102 µM), for the others: top-dose activity, negative = inhibition, actives largely listed as inhibitors; AID 504332; G9a H3K9 monomethylation, AlphaScreen, 2 h; Q96KQ7; actives 8.8% (n = 350,000); further: on the % scale 0 is the no-effect control and ±100 the full control effect; nearly all actives have a fitted effect of over 75% in size
# Target sequence (Q96KQ7 913-1193 limits assumed): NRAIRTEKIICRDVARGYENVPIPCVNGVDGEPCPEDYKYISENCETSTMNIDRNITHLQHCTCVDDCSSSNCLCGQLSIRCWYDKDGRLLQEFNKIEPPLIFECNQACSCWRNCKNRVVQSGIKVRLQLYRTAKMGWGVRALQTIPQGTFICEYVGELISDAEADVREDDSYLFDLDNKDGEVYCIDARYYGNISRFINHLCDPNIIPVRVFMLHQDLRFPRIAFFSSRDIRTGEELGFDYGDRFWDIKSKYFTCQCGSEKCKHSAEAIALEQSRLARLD
#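 G9a (20 nM) preincubated 15 min RT with compounds, then 500 nM biotinylated H3K9 peptide and 20 uM SAM added; 2 h RT reaction. Monomethyl-H3K9 product detected by AlphaScreen with anti-H3K9me1 antibody, streptavidin donor and anti-rabbit IgG acceptor beads.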
# HP1b binding inh – blocks HP1-beta chromodomain binding to methylated histone tails; actives 0.56% (n = 390,000); AID 540317; P83916; AlphaScreen HP1-beta / biotin-H3K9me3 peptide binding; Potency, µM (highest dose often 114 µM), for the others: top-dose activity change, negative = inhibition, usual class: inhibitors; further: nearly all actives have a fitted effect of over 70% in size
#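 Compound inhibition of the preformed complex between 50 nM HP1-beta and 50 nM biotinylated H3K9me3 peptide was read by AlphaScreen. Buffer was PBS pH 7.4 with 0.01% Tween-20. Incubations ran 30 min at room temperature, with 10 ug/mL donor/acceptor beads.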
# VDR inh – vitamin D3 receptor (human) inhibition. actives 0.93% (n = 400,000). VDR-SRC2-3 peptide fluorescence polarization, 2 h. AID 504847. P11473. Potency, µM, for inactives: max response, negative = inhibition, actives largely listed as inhibitors; further: on the % scale 0 is the no-effect control and ±100 the full control effect
# Target sequence (P11473 whole entry, looked up): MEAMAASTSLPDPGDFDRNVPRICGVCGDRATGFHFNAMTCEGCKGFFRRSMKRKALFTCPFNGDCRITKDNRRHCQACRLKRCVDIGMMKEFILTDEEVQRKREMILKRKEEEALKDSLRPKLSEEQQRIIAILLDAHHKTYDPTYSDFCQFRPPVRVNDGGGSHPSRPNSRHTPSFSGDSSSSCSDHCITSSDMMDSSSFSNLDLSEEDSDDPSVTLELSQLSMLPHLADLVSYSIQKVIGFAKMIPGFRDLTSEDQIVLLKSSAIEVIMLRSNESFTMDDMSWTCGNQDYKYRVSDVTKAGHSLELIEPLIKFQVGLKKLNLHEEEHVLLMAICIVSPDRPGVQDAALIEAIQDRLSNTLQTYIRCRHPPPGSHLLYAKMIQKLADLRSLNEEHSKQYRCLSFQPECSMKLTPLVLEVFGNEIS
#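 Compounds are added to VDR with labelled SRC2-3 coactivator peptide and held 2 h at room temperature. Inhibition of the VDR–peptide interaction is then read as a change in fluorescence polarization.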
# An asterisk follows results filed as active; u = inconclusive; x = not tested or not shown; [ ] = another dose, or the depositor's remark. Rows were chosen to be rich in hits. Some 11% of all compounds tested hit in one or more screens of this group. The call rests on the fitted dose curve; in most records, active means well fitted curve in the direction sought with a large enough effect; inconclusive means small, poorly fitted or top-dose-only effect, or another doubt; inactive means no such curve, though single readings can be large; an effect the other way counts as inactive or inconclusive. Potency means the concentration at half of the fitted maximal effect.
SMILES,BAZ2B inh,JMJD2A Tudor inh,PLK1 PBD inh,G9a block,HP1b binding inh,VDR inh
COc1cc(/C=N/NC(=O)NC23CC4CC(CC(C4)C2)C3)ccc1O,u,-32.9%,-0.4%,56.2µM*,0.9%,3.9%
CCn1c(SCC(=O)Nc2oc(-c3ccccc3)c(-c3ccccc3)c2C#N)nnc1-c1ccncc1,u,u,u,7.94µM*,-18.3%,6.5%
CCOC(=O)c1c(C)[nH]c(C(=O)OCC(=O)N(CC(C)C)c2c(N)n(Cc3ccccc3)c(=O)[nH]c2=O)c1C,1.3%,-21.2%,21.8%,15.8µM*,31.6%,-8.7%
Cc1ccc(Sc2ccc(/C=C3/C(=O)NN(c4ccccc4)C3=O)o2)cc1,u,u,5.97µM*,-24.1%[59 µM],6.3%,u
NNc1cc(C(=O)O)ccc1Cl,u,25.1µM*,u,x,u,u
Cc1ccc(-c2ccc3nnc(SCC(N)=O)n3n2)cc1,-11.0%,2.4%,-6.1%,44.7µM*,39.1%,0.0%
COc1ccccc1OCCC(=O)OCC(=O)c1c(N)n(C)c(=O)n(C)c1=O,u,-21.7%,-5.5%,50.1µM*,35.3%,-10.3%
O=c1c2cc3c(cc2nc2sc(Nc4ccc(F)c(Cl)c4)nn12)OCO3,28.7%,-1.7%,x,14.5%[59 µM],48.2%,12.4%
COc1ccc(/C=C2\SC(=S)N(CCC(=O)NCCCN3CCOCC3)C2=O)cc1,u,u,u,u,1.4%,u
O=C(/C=C/c1cccs1)Nc1ccc(N2CCOCC2)c(S(=O)(=O)Nc2ccccc2Cl)c1,-8.0%,-33.1%,-0.5%,u,8.5%,2.1%
CCc1cc2c(=O)c(-c3nc4ccccc4n3C)c(C)oc2c(CN2CCN(C)CC2)c1O,8.4%,x,x,21.4%[59 µM],x,x
Nc1c(C(=O)NCc2cccnc2)sc(=S)n1-c1ccccc1,-11.3%,u,16.8µM*,u,-42.6%,u
COc1ccccc1NC(=O)C(=O)NCC(c1ccc2c(c1)OCO2)N1CCN(C)CC1 (stereo not drawn),-1.5%,-13.2%,x,-5.7%[59 µM],22.8%[57 µM],2.6%
CCCCN1C(=O)C(CC(=O)NCc2ccco2)CC(C(=O)N2CCCCCC2)=C1C (stereo not drawn),x,x,0.0%,x,x,x
OC(COc1ccc2c(c1)OCO2)CN1CCN(c2ccccc2)CC1 (stereo not drawn),-37.8%,u,-9.3%,50.1µM*,1.7%,2.9%
Cc1cc(C)cc(Nc2nc3cc(Cl)c(Cl)cc3nc2-n2nc(C)cc2C)c1,7.7%,-1.7%,x,-37.8%[59 µM],29.4%,-6.6%
O=[N+]([O-])c1ccc(N2CCOCC2)cc1O,-22.1%,-22.1%,3.4%,3.8%,44.7%,-0.9%
Cc1cc(NC(=S)Nc2ccc(C)c(Cl)c2)n[nH]1,u,u,-16.6%,1.26µM*,-14.0%,u
CN1CCN(c2ccccc2NC(=O)c2ccc(-c3ccc(Br)cc3)o2)CC1,u,-16.6%,0.3%,x,11.2%,5.5%
C=CCN1C=C/C(=C\C=C(C#N)C#N)c2ccccc21,3.16µM*,22.4µM*,16.0%,u,u,u
Cc1ccc(-n2c(=O)[nH]c3sc4c(c3c2=O)CCCC4)cc1,-14.6%,-24.6%,x,4.6%[59 µM],35.6%,-17.1%
Cn1c(=S)c2[nH]c(SCCN)nc2n(C)c1=O,x,1.12µM*,26.7µM*,x,-14.2%,-21.4%
CCN(CC)CCCN1C(=O)C(O)=C(C(=O)c2cc3ccccc3o2)C1c1ccccn1 (stereo not drawn),-26.1%,0.8%[11.4 µM],26.7µM*,u,-3.2%,-10.3%
COc1ccc(C(=O)Nc2nc3ccccc3n2CCOc2ccc(Cl)cc2)cc1,6.8%,-5.5%,x,39.7%[59 µM],48.3%,5.9%
Cn1c(=O)c2c(SCC(=O)NCc3ccco3)nc(-c3ccccc3Cl)nc2n(C)c1=O,-14.1%,-22.1%,-6.1%,53.5%,3.2%,-7.3%
SMILES,BAZ2B inh,JMJD2A Tudor inh,PLK1 PBD inh,G9a block,HP1b binding inh,VDR inh
COc1ccc(CCNC(=O)CSCC(=O)Nc2ccccc2)cc1OC,-3.5%,-15.3%,-13.3%,x,14.7%,-19.8%
O=C(CCOc1ccccc1)Nc1ccc(Cl)c(S(=O)(=O)N2CCOCC2)c1,4.2%,-15.2%,1.3%,-12.4%,18.2%,-2.6%
O=C(O)c1ccc(N/N=C/c2ccc(-c3cc(Cl)ccc3Cl)o2)cc1,79.4µM*,39.8µM*,21.2µM*,-38.8%,-8.1%,u
CC(C)OC(=O)Cn1cc(C#N)c2ccccc21,10.7%,-9.5%,-19.2%,-25.7%,23.9%,-3.2%
COc1ccc(O)c(C(=O)c2cnn(-c3ccccn3)c2)c1,-35.0%,-29.6%,-15.5%,-0.9%,-20.2%,-7.4%
CNC(=O)CCCCCNS(=O)(=O)c1ccc(C)cc1,4.9%,-9.9%[11.4 µM],18.9µM*,-0.9%[59 µM],u,-8.5%
CCOc1ccccc1N1CCN(S(=O)(=O)c2cc(C)ccc2OC)CC1,-0.2%,-12.7%,5.0%,x,17.7%,-5.7%
O=C(Nc1ccc(Nc2ccccc2)cc1)c1cc([N+](=O)[O-])ccc1Cl,39.8µM*,u,-8.5%,-22.7%,19.3%,-12.9%
CC(=C\c1ccccc1)/C=C1/SC(=S)N(CCC(=O)Nc2ccccn2)C1=O,u,x,x,39.8µM*,x,x
CCOC(=O)CSc1nnc(CSc2nc(N)c3c(C)c(C)sc3n2)n1-c1ccccc1,5.7%,-28.2%,-2.6%,44.7µM*,14.5%,9.2%
O=C(c1cc([N+](=O)[O-])ccc1N1CCOCC1)N1CCN(c2ccc([N+](=O)[O-])cc2)CC1,-14.4%,-25.5%,-8.8%,11.2µM*,8.2%,-3.7%
